Measurements: PubChem BioAssay (NCATS)
Inconclusive results are not listed. Entries that show only a call come without a potency. Active and inactive are the calls of the source. Unless noted, calls come from the whole dose curve; as a rule, active = well fitted curve in the direction sought with a large enough effect; inconclusive = small, poorly fitted or top-dose-only effect, or another doubt; inactive = no such curve, though single readings can be large; an effect the other way counts as inactive or inconclusive.

Experiments:
[1] = biological target: Thyrotropin-releasing hormone receptor (Homo sapiens) (UniProt P34981); assay: qHTS for Small Molecule Agonists and Allosteric Enhancers of Human TRH Receptor: Validation Screen for Agonists (AID 493127;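 active = calcium activation more than 3 SD above the typical response in the agonist read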;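 note: intracellular calcium rise by fluo-8 fluorescence before TRH EC20 addition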); details: TRH receptor agonist cell assay; at 2 µM; stronger effect = higher value
Summary of the method: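 TRHR-expressing cells were plated overnight in serum-containing medium, then loaded with fluo-8 calcium dye at room temperature for 30 min–1.5 h. After a 10 s baseline, compound was pin-transferred and calcium fluorescence (ex 480/em 530) read kinetically for agonist response.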

[2] = Nrf2 qHTS screen for inhibitors: Validation (AID 493153; active = well fitted inhibition curve with a large enough effect in the main read-out, with a control signal flat, not every such curve was filed as active; note: potency is the fitted concentration of half-maximal effect); details: A549 ARE-Fluc reporter, 18-24 h; Potency: luciferase luminescence; viability change: measured here: cytotoxicity max response; luciferase luminescence, at 46.1 µM (top of the series)
Summary of the method: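 A549 cells carrying an ARE-driven firefly luciferase reporter, in 5% FBS OPTI-MEM, were treated with compounds in concentration-response for 18-24 h at 37°C. Viability was read by CellTiter-Fluor fluorescence, then Nrf2 activity by luciferase luminescence.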

[3] = qHTS for Inhibitors of Cell Surface uPA Generation: Validation Assay (AID 493164); details: mouse cells, plasminogen activation; series mostly up to 38.3 µM;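 note: RAW 264.7 macrophage cells exposed to compound for 18 h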
Summary of the method: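 RAW 264.7, 4000 cells/well, o/n plating; cpd 7-pt 1:5 dilution 2.45 nM–38.3 uM final; 18 h, 37 C/5% CO2; ATP-Lite, 5 s luminescence exposure.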

[4] = biological target: Galactokinase (Homo sapiens) (UniProt P51570); assay: qHTS Validation Assay for Inhibitors of Human Galactokinase (GALK) (AID 493189); details: purified human GALK enzyme activity, qHTS 7-point titration; series mostly up to 57.5 µM
Summary of the method: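 Inhibition was measured as remaining ATP, detected by luciferase luminescence after a 1 h room-temperature reaction. Final conditions: 5 nM GALK, 100 uM galactose, 35 uM ATP, pH 8.0 HEPES buffer.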

[5] = biological target: Peptidyl-prolyl cis-trans isomerase NIMA-interacting 1 (Homo sapiens) (UniProt Q13526); assay: qHTS Validation Assay to Find Inhibitors of Pin1 (AID 504536; active = well fitted inhibition curve with a large enough effect in the polarisation, with a control signal flat, not every such curve was filed as active; the % refers to the polarisation); details: Pin1 fluorescence polarization peptide binding assay; series mostly up to 57.5 µM
Summary of the method: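 Fluorescence polarization competition: compounds (titration) displace HiFluor-488-labeled Pin1-1b peptide from Pin1 (0.3 uM final) in pH 7.5 HEPES buffer with DTT, 10 min at room temperature; %Activity normalized to no-enzyme wells, curves fitted.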

[6] = biological target: Phosphoglycerate kinase, glycosomal (Trypanosoma brucei brucei) (UniProt P07378); assay: qHTS Validation Assay to Find Inhibitors of Phosphoglycerate Kinase (AID 504547); details: enzymatic PGK inhibition, coupled luminescence read-out; series mostly up to 57.5 µM
Summary of the method: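 Inhibition of the enzyme is judged by a Kinase-Glo Plus luminescent signal following a one-hour incubation at room temperature. Because 1,3-BPG is unstable, it is made in situ by GAPDH at 100nM final; no-PGK wells define the baseline.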

[7] = biological target: phosphoglycerate mutase (Leishmania major) (UniProt Q4Q090); assay: qHTS Validation Assay to Find Inhibitors of Phosphoglycerate Mutase (AID 504548); details: biochemical enzyme activity; series mostly up to 57.5 µM
Summary of the method: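 Lm PGAM at 1.25 nM final with substrate in 100 mM TEA pH 7.6, 5 mM MgCl2, 0.01% Tween-20; 45 min at room temperature. Kinase-GloPlus added, 10 min, end-point luminescence read.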

[8] = biological target: Ubiquitin carboxyl-terminal hydrolase 1 (Homo sapiens) (UniProt O94782); assay: Inhibitors of USP1/UAF1: Pilot qHTS (AID 504865); details: purified USP1/UAF1, Ub-rhodamine cleavage fluorescence; series mostly up to 114 µM;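 note: rhodamine fluorescence freed from ubiquitin-rhodamine substrate followed over time; top concentration of the series differs between compounds; nearly all actives have a fitted effect of over 35% in size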
Summary of the method: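 Deubiquitinase activity followed as kinetic rhodamine fluorescence release from 150 nM Ub-Rho. 1 nM USP1/UAF1 with compound, after 15 min room-temperature preincubation, in HEPES pH 7.8 buffer containing TCEP, EDTA, BSA and Tween-20.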

[9] = qHTS for Inhibitors of ATXN expression: Validation of Cytotoxic Assay (AID 588349); details: cytotoxicity counter-screen for ATXN expression inhibitors, cell viability; series mostly up to 57.1 µM
Summary of the method: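 HEK293 cells were dosed with titrated compounds for 72 hr at 37 degrees C. Viability was read by CellTiter Glo luminescence, with intracellular ATP as the marker of cell survival.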

[10] = qHTS for Inhibitors of ATXN expression: Validation (AID 588378); details: cell-based ATXN2 expression reporter assay, luminescence; series mostly up to 57.1 µM; note: nearly all actives have a fitted effect of over 75% in size; note: potency is the fitted concentration of half-maximal effect
Summary of the method: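 Luciferase luminescence (Bright-Glo) from an ATXN2-FFLuc HEK293 line after 24 h compound exposure at 37 °C, preceded by a CellTiter-Fluor fluorescence viability read. Serial dilutions of a reference ATXN2 inhibitor and a luciferase inhibitor served as controls.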

Peptidyl-prolyl cis-trans isomerase NIMA-interacting 1 (Homo sapiens), sequence (Q13526 whole entry, looked up): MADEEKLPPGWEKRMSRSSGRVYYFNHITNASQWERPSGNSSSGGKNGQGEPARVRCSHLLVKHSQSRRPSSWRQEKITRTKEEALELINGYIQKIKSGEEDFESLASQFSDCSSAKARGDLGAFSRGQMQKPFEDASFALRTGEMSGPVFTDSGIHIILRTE
Ubiquitin carboxyl-terminal hydrolase 1 (Homo sapiens), sequence (O94782 whole entry, looked up): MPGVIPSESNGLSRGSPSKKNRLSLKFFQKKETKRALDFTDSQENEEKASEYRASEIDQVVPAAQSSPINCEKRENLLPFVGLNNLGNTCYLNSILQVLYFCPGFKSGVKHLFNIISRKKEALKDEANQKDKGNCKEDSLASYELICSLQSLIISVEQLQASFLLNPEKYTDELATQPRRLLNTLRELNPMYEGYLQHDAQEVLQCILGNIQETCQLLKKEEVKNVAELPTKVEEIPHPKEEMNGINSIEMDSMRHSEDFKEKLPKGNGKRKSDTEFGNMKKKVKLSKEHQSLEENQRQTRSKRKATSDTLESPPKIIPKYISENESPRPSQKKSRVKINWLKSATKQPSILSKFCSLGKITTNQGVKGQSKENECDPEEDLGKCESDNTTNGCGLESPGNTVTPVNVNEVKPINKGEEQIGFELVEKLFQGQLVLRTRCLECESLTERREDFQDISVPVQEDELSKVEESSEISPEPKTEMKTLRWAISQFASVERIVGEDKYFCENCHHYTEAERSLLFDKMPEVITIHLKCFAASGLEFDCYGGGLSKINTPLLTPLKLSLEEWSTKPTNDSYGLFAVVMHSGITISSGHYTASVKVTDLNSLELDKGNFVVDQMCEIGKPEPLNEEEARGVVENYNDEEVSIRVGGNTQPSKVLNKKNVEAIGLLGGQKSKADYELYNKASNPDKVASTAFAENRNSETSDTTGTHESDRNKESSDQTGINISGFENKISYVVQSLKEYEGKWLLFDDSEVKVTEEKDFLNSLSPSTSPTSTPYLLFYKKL
phosphoglycerate mutase (Leishmania major), sequence (Q4Q090 1-553): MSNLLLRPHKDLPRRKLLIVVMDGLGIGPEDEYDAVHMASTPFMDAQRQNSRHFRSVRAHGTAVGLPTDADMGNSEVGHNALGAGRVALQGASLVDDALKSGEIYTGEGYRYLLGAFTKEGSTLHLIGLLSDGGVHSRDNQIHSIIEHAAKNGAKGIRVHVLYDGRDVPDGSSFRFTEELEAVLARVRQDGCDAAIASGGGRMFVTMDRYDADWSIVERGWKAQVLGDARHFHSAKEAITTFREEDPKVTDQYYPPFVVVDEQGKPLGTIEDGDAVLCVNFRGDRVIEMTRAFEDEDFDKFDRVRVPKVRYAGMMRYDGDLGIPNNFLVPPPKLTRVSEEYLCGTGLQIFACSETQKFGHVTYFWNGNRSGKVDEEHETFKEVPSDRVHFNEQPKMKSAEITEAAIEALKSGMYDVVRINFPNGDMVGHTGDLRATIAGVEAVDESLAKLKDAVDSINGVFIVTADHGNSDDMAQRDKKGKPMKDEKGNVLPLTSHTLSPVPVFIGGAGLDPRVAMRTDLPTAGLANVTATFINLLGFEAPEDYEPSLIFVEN
Phosphoglycerate kinase, glycosomal (Trypanosoma brucei brucei), sequence (P07378 whole entry, looked up): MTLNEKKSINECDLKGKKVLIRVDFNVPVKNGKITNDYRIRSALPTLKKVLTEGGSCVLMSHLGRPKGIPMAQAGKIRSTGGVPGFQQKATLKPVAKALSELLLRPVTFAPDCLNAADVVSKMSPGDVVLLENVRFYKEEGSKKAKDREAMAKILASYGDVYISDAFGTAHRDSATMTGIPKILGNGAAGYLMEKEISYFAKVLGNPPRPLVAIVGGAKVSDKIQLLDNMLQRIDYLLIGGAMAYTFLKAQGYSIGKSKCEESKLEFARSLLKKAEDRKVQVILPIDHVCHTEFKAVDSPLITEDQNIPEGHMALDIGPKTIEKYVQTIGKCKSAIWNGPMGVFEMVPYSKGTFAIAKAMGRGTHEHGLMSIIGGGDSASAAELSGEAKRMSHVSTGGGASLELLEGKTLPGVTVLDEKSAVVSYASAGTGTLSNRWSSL
Thyrotropin-releasing hormone receptor (Homo sapiens), sequence (P34981 whole entry, looked up): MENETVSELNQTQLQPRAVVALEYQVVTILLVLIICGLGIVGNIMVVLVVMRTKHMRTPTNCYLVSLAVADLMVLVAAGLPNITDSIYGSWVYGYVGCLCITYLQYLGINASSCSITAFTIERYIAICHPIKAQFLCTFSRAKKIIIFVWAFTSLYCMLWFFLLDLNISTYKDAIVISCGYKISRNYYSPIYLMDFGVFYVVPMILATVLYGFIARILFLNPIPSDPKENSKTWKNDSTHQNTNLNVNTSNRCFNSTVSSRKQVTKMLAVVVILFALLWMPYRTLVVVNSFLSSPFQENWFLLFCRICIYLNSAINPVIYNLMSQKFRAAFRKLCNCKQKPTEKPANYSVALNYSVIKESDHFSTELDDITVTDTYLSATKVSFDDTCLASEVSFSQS
Galactokinase (Homo sapiens), sequence (P51570 whole entry, looked up): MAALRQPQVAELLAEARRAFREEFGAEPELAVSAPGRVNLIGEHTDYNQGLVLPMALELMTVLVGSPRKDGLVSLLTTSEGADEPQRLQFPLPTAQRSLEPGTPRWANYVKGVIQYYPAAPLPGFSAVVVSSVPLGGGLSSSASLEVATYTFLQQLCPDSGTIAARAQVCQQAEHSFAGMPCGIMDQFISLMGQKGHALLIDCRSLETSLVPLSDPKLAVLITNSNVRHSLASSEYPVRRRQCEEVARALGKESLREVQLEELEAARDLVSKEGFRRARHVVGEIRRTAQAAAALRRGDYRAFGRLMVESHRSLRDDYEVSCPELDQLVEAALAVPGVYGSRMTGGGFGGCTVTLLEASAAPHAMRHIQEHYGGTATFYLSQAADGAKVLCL

Compound: Cn1cnc2c(NCc3ccccc3)nc(NCCO)nc21
- activation [1]: 0.188% (inactive)
- Potency [2]: inactive
- viability change [2]: 8.36%
- outcome [3]: inactive
- outcome [4]: inactive
- outcome [5]: inactive
- outcome [6]: inactive
- outcome [7]: inactive
- Potency [8]: inactive
- outcome [9]: inactive
- Potency [10]: inactive

Compound: N[C@@H](Cn1ccc(=O)c(O)c1)C(=O)O
- outcome [3]: inactive
- outcome [5]: inactive
- outcome [6]: inactive
- outcome [7]: inactive
- Potency [8]: inactive
- outcome [9]: inactive
- Potency [10]: inactive

Compound: Cc1nn(-c2ccccc2)c(C)c1/C=N/N1CCN(Cc2ccccc2)CC1
- Potency [2]: inactive
- viability change [2]: -3.49%
- outcome [3]: inactive
- outcome [5]: inactive
- outcome [6]: inactive
- outcome [7]: inactive
- outcome [9]: inactive
- Potency [10]: inactive

Compound: Nc1ncnc2n[nH]c(Nc3ccc(F)cc3)c12
- outcome [3]: inactive
- outcome [5]: inactive
- outcome [6]: inactive
- outcome [7]: inactive
- Potency [8]: inactive
- outcome [9]: inactive

Compound: NC(N)=NCCCCN=C(N)N
- activation [1]: 0.938% (inactive)
- Potency [2]: inactive
- viability change [2]: 2.98%
- outcome [3]: inactive
- outcome [4]: inactive
- outcome [5]: inactive
- outcome [6]: inactive
- outcome [7]: inactive
- Potency [8]: inactive
- outcome [9]: inactive
- Potency [10]: inactive

Compound: CC(=O)OC/C=C(C)/C=C/C=C(C)/C=C/C1=C(C)CCCC1(C)C
- Potency [8]: inactive

Compound: COc1ccccc1N1CCN(CCN2C(=O)CC3(CCCC3)CC2=O)CC1
- activation [1]: 2.31% (inactive)
- Potency [2]: inactive
- viability change [2]: 9.42%
- outcome [3]: inactive
- outcome [4]: inactive
- outcome [5]: inactive
- outcome [6]: inactive
- outcome [7]: inactive
- Potency [8]: inactive
- outcome [9]: inactive
- Potency [10]: inactive

Compound: O=C1NC(=O)/C(=C/c2ccc3c(c2)OC(F)(F)O3)S1
- Potency [2]: inactive
- viability change [2]: -9.96%
- outcome [3]: inactive
- outcome [5]: inactive
- outcome [6]: inactive
- outcome [7]: inactive
- Potency [8]: inactive
- outcome [9]: inactive
- Potency [10]: inactive

Compound: Clc1ccc2c(c1)N=C(N1CCNCC1)c1ccccc1N2
- Potency [2]: inactive
- viability change [2]: 1.81%
- outcome [3]: inactive
- outcome [5]: inactive
- outcome [6]: inactive
- outcome [7]: inactive
- Potency [10]: 12.6 µM (active)

Compound: O=[N+]([O-])c1ccc(-c2nc(-c3ccc(F)cc3)c(-c3ccncc3)[nH]2)cc1
- activation [1]: 4.88% (inactive)
- Potency [2]: 16.4 µM (active)
- viability change [2]: -1.66%
- outcome [3]: inactive
- outcome [4]: inactive
- outcome [6]: inactive
- outcome [7]: inactive
- outcome [9]: inactive
- Potency [10]: inactive

Compound: O=C1NC(c2cccc([N+](=O)[O-])c2)=CCN1c1ccccc1O
- activation [1]: 1.25% (inactive)
- Potency [2]: inactive
- viability change [2]: -1.13%
- outcome [3]: inactive
- outcome [4]: inactive
- outcome [5]: inactive
- outcome [6]: inactive
- outcome [7]: inactive
- Potency [8]: inactive
- outcome [9]: inactive
- Potency [10]: inactive
